Experimental data taken from PubChem BioAssay (NCATS).
Inconclusive results are not listed. Active and inactive are the calls of the source. Calls come from the whole dose curve; as a rule, active = well fitted curve in the direction sought with a large enough effect; inconclusive = small, poorly fitted or top-dose-only effect, or another doubt; inactive = no such curve, though single readings can be large; an effect the other way counts as inactive or inconclusive.

What was measured:
[1] = Primary fluorescence-based thiol-reactive (MSTI) qHTS assay for identification of artifact compounds. (AID 1845221);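 note: series mostly up to about 54 µM; thiol-reactive compounds lower the probe fluorescence signal; nearly all actives have a fitted effect of over 65% in size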
Procedure, shortened: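 qHTS titration of compound; 4 uM MSTI, PBS pH 7.4, 2% DMSO; 1 h RT, dark; fluorescence 525/598 nm; normalized to Acetyl-MSTI and MSTI; 4-parameter Hill fit.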

[2] = system: Nanoluciferase (engineered Oplophorus gracilirostris luciferase); experiment: Primary Nanoluciferase (NLuc) qHTS assay for identification of artifact compounds. (AID 1845222);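 note: NLuc secreted into diluted conditioned medium of S16 cells; series mostly up to about 54 µM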
Procedure, shortened: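 Concentration-response data were obtained by luminescence after 5 min with Nano-Glo substrate at 1:100. The enzyme was diluted S16 NLuc-expressing cell medium, preincubated with compound for 15 min at RT. Curves were fitted with a 4-parameter Hill model.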

[3] = Primary redox qHTS assay for identification of artifact compounds. (AID 1845223);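 note: 0% = DMSO and 100% = reference compound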
Procedure, shortened: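 Redox-cycling detection via DTT (250 uM final) oxidation coupled to Amplex Red (25 uM)/HRP (250 mU/mL) in HBSS. 15 min preincubation plus 30 min after DTT, room temperature. Ex/Em 525/598 nm; 4-parameter Hill fit against DMSO and 10 uM DA3003.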

[4] = Quantitative High-Throughput drug screen in 47 multiple myeloma cell lines against the NCATS MIPE library collection: EJM_DSMZ cell viability assay (AID 1918926; note: nearly all actives have a fitted effect of over 30% in size; note: potency is the fitted concentration of half-maximal effect)
Procedure, shortened: (§1)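 qHTS of the MIPE 4.0 collection: 500 myeloma cells/well, 48 h drug exposure at 37C in 5% CO2, then CellTiter-Glo for 5 min at room temperature before luminescence reading.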

[5] = Quantitative High-Throughput drug screen in 47 multiple myeloma cell lines against the NCATS MIPE library collection: AMO1_DSMZ cell viability assay (AID 1918927; note: nearly all actives have a fitted effect of over 30% in size; note: potency is the fitted concentration of half-maximal effect)
Procedure, shortened: as §1

[6] = Quantitative High-Throughput drug screen in 47 multiple myeloma cell lines against the NCATS MIPE library collection: Karpas620_DSMZ cell viability assay (AID 1918959); note: nearly all actives have a fitted effect of over 30% in size; note: potency is the fitted concentration of half-maximal effect
Procedure, shortened: as §1

[7] = target: Phospholipid hydroperoxide glutathione peroxidase GPX4 (Homo sapiens) (UniProt P36969); experiment: Primary qHTS Assay for Inhibitors of Recombinant Selenoprotein Glutathione Peroxidase 4 (GPX4) (AID 1845192); note: nearly all actives have a fitted effect of over 65% in size; for activity change, negative = inhibition: series mostly up to about 50 µM; % is set by controls: 0 for no effect and ±100 for the full control effect
Procedure, shortened: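 qHTS, GR-coupled: GPX4 200 nM + cpd 30 min RT → GSH 1 mM, NADPH 0.5 mM, GR 100 nM → CHP 0.5 mM start; fluor 340/450 at t0 and t15 min; no-enzyme wells as control.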

[8] = Quantitative High-Throughput drug screen in 47 multiple myeloma cell lines against the NCATS MIPE library collection: Delta47_JCRB cell viability assay (AID 1918925; note: nearly all actives have a fitted effect of over 45% in size; note: potency is the fitted concentration of half-maximal effect)
Procedure, shortened: as §1

[9] = Quantitative High-Throughput drug screen in 47 multiple myeloma cell lines against the NCATS MIPE library collection: ARP1_JJKsccF8 cell viability assay (AID 1918928; note: nearly all actives have a fitted effect of over 40% in size; note: potency is the fitted concentration of half-maximal effect)
Procedure, shortened: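 Cell viability inhibition in this qHTS is measured via ATP content (CellTiter-Glo) after 48 h drug exposure at 37 °C. Wells hold 500 cells; DMSO-treated wells define 100% and medium-only wells 0%.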

[10] = Quantitative High-Throughput drug screen in 47 multiple myeloma cell lines against the NCATS MIPE library collection: FR4_PLB cell viability assay (AID 1918924; note: nearly all actives have a fitted effect of over 35% in size; note: potency is the fitted concentration of half-maximal effect)
Procedure, shortened: as §1

[11] = Quantitative High-Throughput drug screen in 47 multiple myeloma cell lines against the NCATS MIPE library collection: ARD_JJKsccE7 cell viability assay (AID 1918929; note: potency is the fitted concentration of half-maximal effect;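 for viability: 100% = DMSO-only wells and 0% = media-only wells without cells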)
Procedure, shortened: as §1

Phospholipid hydroperoxide glutathione peroxidase GPX4 (Homo sapiens), sequence (P36969 whole entry, looked up): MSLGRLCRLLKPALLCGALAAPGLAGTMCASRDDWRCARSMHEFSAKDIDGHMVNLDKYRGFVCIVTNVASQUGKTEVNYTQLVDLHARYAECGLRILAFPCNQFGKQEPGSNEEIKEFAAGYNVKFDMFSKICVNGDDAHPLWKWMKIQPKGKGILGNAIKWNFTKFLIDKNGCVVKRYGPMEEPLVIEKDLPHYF

COc1nccc(-c2c(-c3ccc(F)cc3)ncn2C2CCNCC2)n1
inactive: Potency [1] | Potency [2] | outcome [3] | Potency [4] | Potency [5] | Potency [6]

O=C(NC[C@H](O)CO)c1ccncc1Nc1ccc(I)cc1F
active: Potency [8] 11.8 µM | Potency [4] 18.7 µM | Potency [5] 5.26 µM | Potency [9] 2.96 µM | Potency [6] 0.0296 µM
inactive: Potency [7]

CCCCCOC(=O)Nc1nc(=O)n([C@@H]2O[C@H](C)[C@@H](O)C2O)cc1F (some centres undefined)
inactive: Potency [10] | Potency [8] | Potency [4] | Potency [5] | Potency [9] | Potency [11] | Potency [6]

CC(C)=CCCC(C)=CCCC(C)=CCCC(C)=CCCC(C)=CCCC(C)=CCCC(C)=CCCC(C)=CCCC(C)=CCO
inactive: Potency [10] | Potency [8] | Potency [4] | Potency [5] | Potency [9] | Potency [11] | Potency [6]

O=C(Nc1cccc(Cl)c1)Nc1ncc(CCNc2ncnc3ccsc23)s1
inactive: Potency [7]
active: Potency [10] 6.62 µM | Potency [8] 7.43 µM | Potency [5] 1.05 µM | Potency [11] 4.69 µM | Potency [6] 3.32 µM

N#Cc1c(N(CC(=O)O)CC(=O)O)sc(C(=O)O)c1CC(=O)O
active: Potency [5] 8.33 µM
inactive: activity change, negative = inhibition [7] 4.92% [at 0.409 µM] | Potency [10] | Potency [4]

CC(C)C[C@H](NC(=O)c1cc2ccccc2s1)C(=O)N1CCN(C(=O)[C@H](CO)NS(=O)(=O)c2ccc(Cl)cc2Cl)CC1
inactive: Potency [7]
active: Potency [8] 26.4 µM | Potency [4] 18.7 µM

CN(C)CCOc1ccc(-c2nc(-c3ccc4c(c3)CCC4=NO)c(-c3ccncc3)[nH]2)cc1
active: Potency [10] 18.7 µM | Potency [8] 14.8 µM | Potency [4] 23.5 µM | Potency [5] 18.7 µM | Potency [9] 16.6 µM | Potency [11] 23.5 µM | Potency [6] 11.8 µM

CN1C(=O)C[C@H](C(=O)N[C@@H](Cc2cnc[nH]2)C(=O)N2CCC[C@@H]2C(N)=O)NC1=O
inactive: Potency [7] | Potency [10] | Potency [4] | Potency [11] | Potency [6]

CC(C)Oc1cc(Nc2nc(N[C@@H](C)c3ccc(F)cn3)ncc2Cl)[nH]n1
inactive: Potency [7]
active: Potency [8] 8.33 µM | Potency [4] 20.9 µM | Potency [5] 18.7 µM | Potency [11] 14.8 µM

Cc1[nH]c(C=C2C(=O)Nc3ccc(S(=O)(=O)N(C)c4cccc(Cl)c4)cc32)c(C)c1C(=O)N1CCN(C)CC1
active: Potency [10] 26.4 µM | Potency [8] 14.8 µM | Potency [4] 23.5 µM | Potency [5] 5.9 µM | Potency [9] 23.5 µM | Potency [11] 6.62 µM | Potency [6] 9.35 µM

O=c1[nH]c(=O)n([C@H]2C[C@@H](O)[C@@H](CO)O2)cc1I
active: Potency [11] 3.32 µM
inactive: Potency [10] | Potency [8] | Potency [4] | Potency [9] | Potency [6]

CCNC(=O)CCCC=CC[C@@H]1[C@H](C=CC(O)CCc2ccccc2)[C@@H](O)C[C@@H]1O (some centres undefined)
inactive: Potency [10] | Potency [8] | Potency [5] | Potency [6]
active: Potency [9] 10.5 µM

O=c1[nH]c(=O)n([C@H]2C[C@@H](O)[C@@H](CO)O2)cc1C(F)(F)F
active: Potency [8] 5.26 µM | Potency [4] 1.66 µM | Potency [11] 1.32 µM
inactive: Potency [10] | Potency [6]

O=C(Nc1ccccc1)Nc1ccc(-c2ccc(C(=O)[C@H]3CCC[C@H]3C(=O)O)cc2)cc1
inactive: Potency [10] | Potency [8] | Potency [9]
active: Potency [6] 13.2 µM

CON(C)C(=O)N1N=C(c2cc(F)ccc2F)S[C@]1(CCCN)c1ccccc1
active: Potency [5] 0.001 µM | Potency [11] 0.001 µM
inactive: Potency [10] | Potency [4] | Potency [6]

CC1(C)OC2CC3C4CC(F)C5=CC(=O)C=CC5(C)C4C(O)CC3(C)[C@]2(C(=O)CO)O1 (some centres undefined)
inactive: Potency [10] | Potency [8] | Potency [4] | Potency [5] | Potency [6]
active: Potency [9] 0.0209 µM | Potency [11] 0.0187 µM

N#CC(=C1Nc2ccccc2S1)c1ccnc(OCc2ccc(CN3CCOCC3)cc2)n1
active: Potency [10] 23.5 µM | Potency [8] 7.43 µM | Potency [5] 0.0332 µM | Potency [11] 0.105 µM | Potency [6] 0.0264 µM

CN[C@H]1[C@@H](O[C@@H]2[C@H](O[C@@H]3[C@@H](O)[C@@H](O)[C@@H](N=C(N)N)[C@@H](O)[C@@H]3N=C(N)N)O[C@H](C)[C@@]2(O)C=O)O[C@@H](CO)[C@@H](O)[C@H]1O
inactive: Potency [10] | Potency [8] | Potency [4] | Potency [6]
